An excerpt weighted towards active compounds, which were near 6.1% of everything screened.
D1 potentiator – human D1 dopamine receptor positive modulation. P21728. HEK293 TREx D1 cells, calcium flux, dopamine EC20 potentiation. potentiation, % at 10 µM. hit rate 0.036% among 360,000. AID 504651; in the data active = potentiation above about 30%
Target sequence (P21728 whole entry, looked up): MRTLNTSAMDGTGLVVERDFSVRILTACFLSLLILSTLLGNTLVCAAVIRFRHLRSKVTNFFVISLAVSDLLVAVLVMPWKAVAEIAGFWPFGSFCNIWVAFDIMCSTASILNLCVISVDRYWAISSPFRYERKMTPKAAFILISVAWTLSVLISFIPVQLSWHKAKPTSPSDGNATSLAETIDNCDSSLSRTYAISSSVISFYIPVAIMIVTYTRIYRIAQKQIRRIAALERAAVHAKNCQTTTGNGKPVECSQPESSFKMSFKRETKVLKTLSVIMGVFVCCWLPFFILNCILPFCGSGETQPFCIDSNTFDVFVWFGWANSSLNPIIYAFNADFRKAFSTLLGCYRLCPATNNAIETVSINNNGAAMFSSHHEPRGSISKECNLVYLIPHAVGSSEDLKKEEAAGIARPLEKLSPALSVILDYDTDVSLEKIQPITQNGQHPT
D3 ag – agonists of human D3 dopamine receptor; hit rate 0.58% among 410,000; P35462; AID 652048; D3R DiscoveRx beta-arrestin cells, luminescence, 90 min; max activation, %; in the data active = max activation above about 30%
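Agonist mode: compounds and dopamine controls were applied to plated cells for 90 min at 37 degrees C after an overnight attachment at 1500 cells/well. Luminescent read-out followed 30 - 60 minutes at room temperature with DiscoveRx detection reagent.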
D1 agonist – agonists of human D1 dopamine receptor; hit rate 1% among 360,000; HEK293 T-REx D1 cells, calcium flux, agonist mode; AID 504660; activation, % at 2 µM; in the data active = activation above about 30%
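Tetracycline-induced HEK293 TREx D1 cells, force-coupled to calcium signalling, were dye-loaded with a no-wash calcium kit. Compound was pin-added after a 10 s baseline. Fluorescence was read kinetically at 1 cycle/s for 180 s, with calcium rises flagged as agonism.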
D1 antagonist – blocks dopamine activation of the human D1 receptor | hit rate 3.2% among 360,000 | AID 504652 | P21728 | HEK293 TREx D1 cells, calcium flux, dopamine EC80; stronger effect = lower value | activity change, negative = inhibition, % at 10 µM; in the data active = activity change below about -30%
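Tetracycline-induced HEK293 Trex D1 cells, force-coupled to calcium, dye-loaded; compounds added and read 180 s, then EC80 dopamine added and calcium flux tracked kinetically another 180 s.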
D3 antag – D3 dopamine receptor (human) antagonism; P35462; max response, negative = inhibition, %; hit rate 2.5% among 360,000; D3R cells, DiscoveRx beta-arrestin luminescence, antagonist mode; stronger effect = lower value; in the data active = max response below about -50%; inconclusive = no clear call, values can overlap the other calls
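Cells expressing the human receptor were seeded at 1500 cells/well, incubated overnight at 37 degrees C in 5% CO2, then exposed to library compounds with dopamine controls for 90 minutes at 37 degrees C before luminescent detection.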
Large screens that a line does not name were inactive.

COc1ccc(-c2sc(Nc3ccccc3)n[n+]2-c2ccc(F)cc2)cc1Br	none
O=C1C(=O)N(Cc2cccnc2)C(c2cccc(F)c2)/C1=C(/O)c1ccc2c(c1)OCO2 (stereo unspecified)	D1 antagonist -62
O=C(NC(=S)NNC(=O)c1cccs1)c1ccccc1	none
CCc1ccc(NC(=O)c2sc(-n3nc(C)c(Cc4ccc(OC)cc4)c3C)nc2C)cc1	none (no result: D3 antag)
Cc1ccc(CNC(=O)C2CCN(S(=O)(=O)c3c(C)noc3/C=C/c3ccco3)CC2)cc1	D1 antagonist -48
CC1CC(C)CN(CCCCOc2ccc([N+](=O)[O-])cc2)C1 (stereo unspecified)	D3 antag -82
O=C(Cc1csc(-c2ccc(F)cc2)n1)Nc1cccc(S(=O)(=O)NC2=NCCC2)c1	D1 antagonist -30
Cc1ccc(Oc2nc3c(c(=O)n(Cc4ccccc4)c(=O)n3C)n2C)cc1C	D3 ag 35 (no result: D3 antag)
CC1CCCCN1S(=O)(=O)c1cc2c3c(c1)CC(=O)N3CCC2 (stereo unspecified)	none (no result: D1 antagonist, D3 antag)
CC1CCC2C(=O)N(c3ccc(NC4CCN(Cc5ccccc5)CC4)c([N+](=O)[O-])c3)C(=O)C2C1 (stereo unspecified)	D3 antag -50.1
Cc1c(C(=O)N(Cc2ccc(N(C)C)cc2)CC2CCCO2)oc2ccc(Br)cc12 (stereo unspecified)	none (no result: D3 antag)
COc1ccc(Cl)cc1NS(=O)(=O)c1cccc(C(=O)NCC(c2ccco2)N(C)C)c1 (stereo unspecified)	D3 antag -82
Cc1c(NC(=O)Cn2[nH]c(=O)c3ccccc3c2=O)c(=O)n(-c2ccccc2)n1C	D3 antag -52
CCCS(=O)(=O)N1CC(=O)N(c2ccccc2F)C(C)(C(=O)NC2CCCCCC2)C1 (stereo unspecified)	none (no result: D3 antag)
CCC1CCCCN1C(=O)c1cc(COc2ccc(-n3cncn3)cc2)on1 (stereo unspecified)	D1 antagonist -34
O=C(Nc1ccc2ncccc2c1)Nc1ccc2ncccc2c1	D1 antagonist -36
O=c1cc(CO)oc(CN2CCN(c3cccc(C(F)(F)F)c3)CC2)c1O	D3 antag -64.4
COC(=O)NC(=S)Nc1ccc(Oc2ccc(Cl)cc2)c(Cl)c1	D1 antagonist -35.4, D3 antag inconclusive
Cc1ccccc1Cn1c(SCc2ccc(C(=O)NC(C)c3ccccc3)cc2)nc2ccncc21 (stereo unspecified)	none (no result: D3 antag)
CC(C)OCCCN(Cc1ccco1)C(=O)c1cc2c(s1)-c1ccccc1OC2	none (no result: D3 antag)
CCOC(=O)c1cccc(NC(=O)c2cnc(N3CCCCC3)c3ccccc23)c1	none (no result: D3 antag)
CCc1nc2nc(C)cc(Nc3ccc(Br)cc3F)n2n1	none (no result: D3 antag)
CCCCc1cc(=O)oc2cc(OCC(=O)NCc3ccccn3)ccc12	D1 antagonist -42
Cc1ccc(S(=O)(=O)c2nnn3c2nc(N2CCN(c4ccccc4F)CC2)c2ccccc23)cc1C	none (no result: D3 antag)
CC(=O)Nc1ccc(NC(=O)c2cccc(Oc3ccccc3)c2)cc1	D3 antag -51
Cn1c(=O)c2sccc2n2c(CCC(=O)N3CCN(c4ccc(F)cc4)CC3)nnc12	none (no result: D3 ag, D3 antag)
Cc1ccc2c(c1)-c1c(cnn1CC(=O)N1CCN(c3cccc(C(F)(F)F)c3)CC1)CO2	none (no result: D3 antag)
Cc1nn2c(C)c(C(=O)NC(C)c3ccccc3)cnc2c1-c1ccc(F)cc1 (stereo unspecified)	none (no result: D3 antag)
CCOc1ccc(NC(=O)c2cc3cc(C)ccc3n2C)cc1	D1 antagonist -56 (no result: D3 antag)
CCn1ccc2cc(S(=O)(=O)N3CCCN(C(=O)NCC(=O)OC)CC3)ccc21	none (no result: D3 antag)
COCCn1c(=NC(=O)c2ccc3c(c2)OCCO3)sc2cc(NC(C)=O)ccc21	none (no result: D3 antag)
CCOC(=O)c1c(S(=O)(=O)N2CCC(C(=O)NCc3ccc(F)cc3)CC2)c(C)n(C)c1C	none (no result: D3 antag)
Cc1ccc(-c2noc(CCC(=O)NCCN3CCOCC3)n2)cc1	none
CCCn1c2ccccc2c2cnn(CC(=O)N(Cc3ccccc3)C(C)C)c(=O)c21	none (no result: D3 antag)
Cc1cccc(CNC(=O)Cn2ccc3cc(S(=O)(=O)N4CCC(C)CC4)ccc32)c1	none (no result: D3 antag)
CCOc1ccc(S(=O)(=O)N2CCC(C(=O)N3CCCCCC3)CC2)cc1Cl	D1 antagonist -40.1
COc1ccc2cc3cc(C(=O)Nc4ccccc4N4CCN(C)CC4)oc3nc2c1	D1 antagonist -41, D3 antag inconclusive
Cc1ccc(Cc2c(-c3ccco3)nc3c(C)cc(Br)cn23)cc1	D3 antag inconclusive (no result: D1 potentiator, D1 agonist, D1 antagonist)
COc1ccccc1N1CCN(CC(O)COc2ccc3c(c2)OCO3)CC1 (stereo unspecified)	D3 antag -103
O=C(Nc1ccc2nn(-c3ccc(F)cc3)nc2c1)c1cccc2c(Cl)cccc12	none (no result: D3 antag)
Cc1ccc(-c2noc(CCC(=O)NCCN3CCc4ccccc4C3)n2)cc1	D3 antag -76
Cc1cc(=O)n(CCCc2ccccc2)[nH]1	D3 antag -67
CCOC(=O)N1CCN(/C=C(\C#N)c2nc3ccccc3s2)CC1	D1 agonist 32.1
CC(=O)c1cccc(N(C(=O)Cn2nnc3ccccc32)C(C(=O)NCc2ccccc2)c2ccc(F)cc2)c1 (stereo unspecified)	none (no result: D3 antag)
CN(C)CCNC(=O)C1CCN(Cc2cc3ccccc3n2Cc2ccccc2)CC1	D1 agonist 39.0 (no result: D3 antag)
COc1ccc(N2CCN(C(=O)COC(=O)CCOc3ccc(C)cc3)CC2)cc1	D1 antagonist -31
O=C(NCCCN1CCN(c2ccccc2)CC1)c1sc2ncccc2c1-n1cccc1	none (no result: D3 antag)
CCCCN(C)CCCNC(=O)C1CCN(S(=O)(=O)CCC)CC1	none (no result: D3 antag)
CC(=O)Nc1ccc(S(=O)(=O)NNC(=O)COc2ccc(C(C)(C)C)cc2)cc1	none
COc1ccc(Cl)cc1NC(=O)CSC1=Nc2ccccc2C2=NC(CC(=O)NCc3cccs3)C(=O)N12 (stereo unspecified)	none (no result: D3 antag)
CCOC(=O)C1Nc2ccccc2C2c3ccccc3CC12 (stereo unspecified)	none (no result: D1 potentiator, D1 agonist, D1 antagonist)
O=C(c1ccco1)N1CCN(C(=O)c2cccs2)CC1	D3 antag -56
COCC(C)N1CC(O)=C(c2nc(-c3ccc(Cl)cc3)cs2)C1=N (stereo unspecified)	D1 antagonist -31
Cc1cc(N2CCN(C)CC2)nc(=S)[nH]1	D3 antag -81
CC(=O)Nc1ccc(Nc2ncnc3c2cnn3-c2ccc(C)cc2C)cc1	none (no result: D1 antagonist)
Cc1ccc(NC(=O)c2oc3ccc(S(=O)(=O)N4CCCCCC4)cc3c2C)c(C)c1	none (no result: D3 antag)
CCC(C(=O)NCCc1ccc(SC)cc1)n1nc(C)c2c(C)n(-c3ccc(C)cc3)nc2c1=O (stereo unspecified)	none (no result: D3 antag)
CCN(CC)c1ccc2cc(C=O)c(=O)oc2c1	D1 agonist 186.8, D3 antag -55.5
C=CCn1c2ccccc2c(=O)c2cc(C#Cc3cc(OC)cc(OC)c3)ccc21	D3 ag 50.1 (no result: D1 antagonist)
COc1ccc(C2=Nc3ccc(Br)cc3C(c3ccccc3)N2CC(=O)NN)cc1 (stereo unspecified)	D3 antag -92.8
CC(C)(C)OC(=O)N1CCC(NC(=O)c2[nH]cnc2C(=O)Nc2cccc(Cl)c2)CC1	D3 ag 66 (no result: D1 antagonist)
CCCCn1c(SCc2ccccc2C#N)nc2c(sc3ccccc32)c1=O	none (no result: D3 antag)
